From PubChem BioAssay
Hits are enriched below; roughly 31% of the tested compounds scored in any of these assays.
CYP2C19 activ = human CYP2C19 activators, primary screen, biochemical, luminescence; Cytochrome P450 2C19 (Homo sapiens), P33261; recombinant CYP2C19, luciferin-H EGE luminescence; stronger effect = higher value; 0 = fully inhibited enzyme, 1 = untreated enzyme; activation factor at 5 µM; 96,000 tested, under 10 active; AID 1025, 2008;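 active means activation factor of at least 2 at 5 µM in the primary screen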;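 further: 0 = wells with 2.5 mM tranylcypromine and 1 = vehicle-only wells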
Target sequence (P33261 whole entry, looked up): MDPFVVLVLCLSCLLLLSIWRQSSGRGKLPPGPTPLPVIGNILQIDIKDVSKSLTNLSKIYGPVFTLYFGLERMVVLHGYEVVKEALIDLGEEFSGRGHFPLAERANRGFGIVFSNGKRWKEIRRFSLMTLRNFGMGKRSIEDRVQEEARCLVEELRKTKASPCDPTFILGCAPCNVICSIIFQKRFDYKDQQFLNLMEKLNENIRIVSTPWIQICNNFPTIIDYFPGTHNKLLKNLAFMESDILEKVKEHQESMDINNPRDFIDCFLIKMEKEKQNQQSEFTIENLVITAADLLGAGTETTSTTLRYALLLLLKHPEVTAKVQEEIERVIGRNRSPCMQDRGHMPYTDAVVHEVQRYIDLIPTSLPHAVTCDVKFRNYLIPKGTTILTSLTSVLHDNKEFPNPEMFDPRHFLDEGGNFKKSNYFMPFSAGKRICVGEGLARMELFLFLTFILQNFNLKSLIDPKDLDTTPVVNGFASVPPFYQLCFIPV
CYP2C19 inh = blockers of cytochrome P450 2C19 activity – biochemical, luminescence, ADME assay, primary screen; CYP2C19 Supersomes, luciferin-H EGE luminescence, 30 min; inhibition, % at 5 µM; hit rate 21% among 96,000; AID 778, 2007;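 active means CYP2C19 inhibition above a set limit at 5 µM in the primary screen, cut at about 50% in these data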;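 further: plate controls were negative control wells for no effect and 2.5 mM tranylcypromine positive control for full effect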
CYP2C9 activ = human CYP2C9 activators, primary screen, biochemical, luminescence. Cytochrome P450 2C9 (Homo sapiens), P11712. recombinant CYP2C9, luciferin-H conversion; stronger effect = higher value; factor 1 = untreated enzyme, 0 = blocked. activation factor at 5 µM. hit rate 1.4% among 96,000. AID 1024, 2008;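 active means activation factor of 2 or more for CYP2C9 at a 5 µM dose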;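 further: 0 = sulfaphenazole-blocked wells and 1 = vehicle-only wells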
PLAP act = PLAP enzyme activators, biochemical, luminescence, HTS; Alkaline phosphatase, placental type (Homo sapiens), P05187; purified PLAP enzyme, luminescent substrate read-out; stronger effect = higher value; activation fold at 20 µM; hit rate 1.2% among 96,000; AID 696, 2007; in the data active means activation fold above about 2
CYP2C9 inh = blockers of cytochrome P450 2C9 activity – biochemical, luminescence, ADME assay, primary screen. inhibition, % at 5 µM. hit rate 20% among 96,000. AID 777, 2007. CYP2C9 Supersomes, luciferin-H conversion;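 active means blocking of liver enzyme CYP2C9 beyond about 50% at 5 µM, limit read from the data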
An asterisk follows results filed as active.

SMILES | CYP2C19 activ | CYP2C19 inh | CYP2C9 activ | PLAP act | CYP2C9 inh
Cc1nnc(SCc2cnc(-c3ccccc3)o2)[nH]c1=O | 1.1 | -11 | 1 | 1 | 3
CCOC(=O)c1c(COC(=O)c2ccco2)nc2ccccc2[n+]1[O-] | 0.9 | 14 | 0.8 | 0.9 | 19
O=C(O)C1CCCCN1S(=O)(=O)c1ccccc1 (stereo unspecified) | 1 | 1 | 0.7 | 1.1 | 28
O=C1CC(c2ccc(F)cc2)C2=C(CCCC2=O)N1 (stereo unspecified) | 1 | -4 | 1.1 | 1 | -11
Cc1c(C(=O)N2CCN(Cc3ccccc3)CC2)sc2ncnc(N3CCOCC3)c12 | 0.5 | 55* | 0.7 | 1.5 | 32
COc1ccc(N2CCN(c3oc(COc4ccccc4Cl)nc3C#N)CC2)cc1 | 0.6 | 38 | 0.4 | 1.2 | 56*
CCOC(=O)COn1c(-c2cccc(Cl)c2)nc2ccc([N+](=O)[O-])cc21 | 1 | -3 | 1 | 1 | 3
Cn1c(SCC(=O)N2CCCc3ccccc32)nnc1-c1cccs1 | 0.5 | 47 | 0.9 | 1.1 | 7
Cc1ccccc1-c1nc(CN2CCC(C(=O)N3CCN(c4ccccn4)CC3)CC2)c(C)o1 | 0.9 | 13 | 0.4 | 1.8 | 55*
O=C(Oc1ccc2c(=O)c(Cl)coc2c1)c1ccncc1 | 0.3 | 75* | 0.2 | 1 | 77*
CCOCCCNC(=O)C(c1ccccc1)N(Cc1ccc2c(c1)OCO2)C(=O)CNC(C)=O (stereo unspecified) | 0.8 | 19 | 0.9 | 1.3 | 8
Cc1ccc(C(=O)Nc2ccc(S(=O)(=O)N3CCN(C)CC3)cc2)o1 | 1 | 4 | 0.7 | 1.2 | 30
O=C(CSc1nnnn1-c1ccccc1)c1cc2ccccc2oc1=O | 0.6 | 40 | 0.4 | 1.1 | 60*
COCc1cc(Sc2ccc(Cl)cc2)nc(-c2ccccc2)n1 | 1.1 | -7 | 1.1 | 1.1 | -6
Cn1c(=O)[nH]c(=O)c2c1nc(N1CCCC1)n2CCSc1nc2ccccc2[nH]1 | 1.1 | -6 | 0.9 | 0.7 | 9
O=[N+]([O-])c1ccccc1CNC(Cc1ccccc1)c1ccccc1 (stereo unspecified) | 0.1 | 90* | 0.6 | 0.7 | 40
CCOC(=O)c1c(-c2cccs2)csc1NC(=O)COC(=O)c1c(C)noc1C | 0.5 | 46 | 0.1 | 1.2 | 87*
C#CCSc1nc(Cc2ccc(Cl)cc2)nc2ccccc12 | 1 | 4 | 0.9 | 0.9 | 7
Cc1nc2c(C(=O)N3CCN(C)CC3)cnn2c(C)c1Cc1ccc(Cl)cc1 | 0.2 | 82* | 0.7 | 2.1* | 26
COc1cccc(C2CC(c3cccc(Br)c3)n3nc(N)nc3N2)c1 (stereo unspecified) | 0.9 | 11 | 0.9 | 1.1 | 14
Fc1c(F)c(F)c(CSc2nc3ccccc3[nH]2)c(F)c1F | 0.5 | 46 | 0.7 | 1 | 26
CCOc1ccc(OCCN2C(=O)NC(Cc3c[nH]c4ccccc34)C2=O)cc1 (stereo unspecified) | 0.3 | 68* | 0.2 | 1.9 | 80*
Cc1ccc(C)c(S(=O)(=O)NC(CCC(N)=O)C(=O)O)c1 (stereo unspecified) | 1.2 | -18 | 1.2 | 0.8 | -19
O=C(Nc1ccccc1)c1ccccc1NC(=O)C1CCCCC1 | 0.8 | 20 | 0.7 | 0.9 | 34
CCn1c(COc2cccc(OC)c2)nnc1SCC(=O)Nc1cccc(OC)c1 | 0.2 | 82* | 0.4 | 1.7 | 64*
SMILES | CYP2C19 activ | CYP2C19 inh | CYP2C9 activ | PLAP act | CYP2C9 inh
CN(C)/C=C1/Sc2ccccc2C1=O | 1.1 | -9 | 1 | 0.9 | 3
CCn1c(C)nc2cc(C(=O)n3cc(C(=O)c4ccccc4O)cn3)ccc21 | 0.9 | 10 | 0.6 | 1.4 | 41
Cc1ccc(S(=O)(=O)NNC(=O)c2sc3nc(C)cc(C)c3c2-n2cccc2)cc1 | 0.2 | 81* | 0 | 1.7 | 99*
N#CC1=C(N)C2=C(N3CCCCC3)CCCC2C1(C#N)C#N (stereo unspecified) | 0.9 | 14 | 0.5 | 0.9 | 51*
O=C(CCCN1C(=O)c2ccccc2C1=O)Nc1c2c(nc3c1CCC3)CCC2 | 1 | -4 | 0.4 | 1 | 63*
O=C(c1ccccc1NS(=O)(=O)c1ccc(Br)s1)N1CCOCC1 | 0.6 | 45 | 1.1 | 1.3 | -12
O=S1(=O)c2ccccc2N=NN1Cc1ccc(Cl)cc1 | 0.2 | 83* | 0.3 | 1.3 | 68*
Cc1cc2cc(CN(Cc3ccco3)S(=O)(=O)c3c(C)ccc4nsnc34)c(=O)[nH]c2cc1C | 0.9 | 8 | 1 | 1.1 | -3
COc1ccc(OC)c(NC(=O)CNC(=O)Cn2cnc3ccccc3c2=O)c1 | 1 | 0 | 0.8 | 0.9 | 18
Cc1ccc(C)n1-c1ncn[nH]1 | 0.9 | 8 | 1 | 1.1 | -2
N#C/C=C(/N)N1CCN(c2ccc(Cl)c(Cl)c2)CC1 | 0.7 | 33 | 0.7 | 0.9 | 28
COc1ccccc1OCc1nnc(SCC(=O)Nc2ccc(C)cc2)n1C | 0.5 | 48 | 2* | 1 | -104
CCc1nc(NCc2ccc3c(c2)OCO3)c2oc3ccccc3c2n1 | 0.5 | 52* | 0.1 | 1.2 | 92*
CCOC(=O)C(NC(=O)c1ccc(F)cc1)(Nc1nnc(C)s1)C(F)(F)F (stereo unspecified) | 0.9 | 14 | 1 | 0.9 | -2
COc1cc2c(cc1OC)C1=C(C#N)CN(CC(=O)O)CN1CC2 | 0.7 | 27 | 0.4 | 1.8 | 57*
COc1cccc(Cn2cccc(NC(=O)Nc3ccc(C#N)cc3)c2=O)c1 | 0.9 | 6 | 1 | 0.9 | 2
c1cncc(-c2csc(NCc3ccco3)n2)c1 | 0.1 | 86* | 0.3 | 0.9 | 74*
C=CCn1c(-c2ccccc2)c[nH]c1=S | 0.3 | 70* | 0.8 | 1.1 | 23
O=C(CN1CCN(c2ccccn2)CC1)Nc1cc(C(F)(F)F)ccc1Cl | 0.7 | 26 | 0.3 | 1.1 | 74*
O=C(O)c1cccc(NS(=O)(=O)c2ccc3nnn(O)c3c2)c1 | 0.9 | 5 | 1 | 0.9 | 2
Cc1occc1C(=O)OCC(=O)Nc1ccc(F)cc1 | 0.1 | 86* | 0.7 | 0.9 | 32
O=S(=O)(Nc1ccncc1Cl)c1ccccc1 | 1.1 | -9 | 0.3 | 1 | 70*
CCC(C)NC(=O)C1CCN(S(=O)(=O)CC)CC1 (stereo unspecified) | 1 | 2 | 1 | 1 | 3
